Data from PubChem BioAssay (NCI).
About 83,000 compounds went through this panel and 20% of them were active in at least one assay; those are over-represented in the sample as a whole.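 96-well plates, one dose, 48 hours. Percent growth reported; active if below 10.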 Activity calls are given as the source filed them.

What follows are compounds tested on MDA-MB-468 breast (assay: NCI-60 one-dose screen, 48 h (100 = growth as untreated, 0 = no growth, -100 = all killed)). Details: 10 µM unless noted.

Structure (SMILES) | growth
CCOC(=O)CC[C@H](NC(=O)c1ccc(N(C)Cc2cnc3nc(N)nc(N)c3n2)c2ccccc12)C(=O)OCC | 27.1% (inactive)
C[C@H]1[C@H](C)CC[C@]2(C(=O)O)CC[C@]3(C)C(=CC[C@@H]4[C@@]5(C)C/C(=C/c6cccnc6)[C@H](O)C(C)(C)[C@@H]5CC[C@]43C)[C@H]12 | 5.39% [100 µM] (active)
O=C1c2c(c3c4cc(Br)ccc4[nH]c3c3ccc4ccccc4c23)C(=O)N1CCO | 100% (inactive)
Fc1ccccc1-c1nc(-c2nc3cc(Cl)c(Cl)cc3[nH]2)c2ccccn12 | 63.1% (inactive)
C=C(C)[C@@H]1CC[C@]2(C(=O)N3CCN(C)CC3)CC[C@]3(C)[C@H](CC[C@@H]4[C@@]5(C)CCC(=O)C(C)(C)[C@@H]5CC[C@]43C)[C@@H]12 | 77.3% (inactive)
COc1ccc(/C(=N/O)c2cc(OC)c(OC)c(OC)c2)c(OC)c1N | 27.8% (inactive)
COc1cccc(/C=C2/C(=O)N(Cc3ccco3)SC2=S)c1OC | 76% (inactive)
CNC(=O)c1c(NC(=O)c2ccc(F)cc2F)sc2c1CCC(=O)C2 | -15.5% (active)
NC(Cc1ccc(O)c([N+](=O)[O-])c1)C(=O)O (stereo unspecified) | 101% (inactive)
CN1CCN(C(=O)OCc2ccc3c(Cl)cc(Cl)c(O)c3n2)CC1 | 67.1% (inactive)
Cc1ccc(NC(C(=O)c2ccccc2)c2ccccc2)cc1 (stereo unspecified) | 8.06% (active)
